The record followed here is PubChem BioAssay (NCATS).

In experiment [1] the target is Lysosomal acid glucosylceramidase (Homo sapiens) (UniProt P04062). Nature of the experiment: Glucocerebrosidase-p2 (AID 348; in the data active = potency below about 10 µM; note: potency is the fitted concentration of half-maximal effect). The note with it: purified GBA, blue fluorogenic substrate, 40 min. Put shortly:
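Normal human glucocerebrosidase (0.2 nM) with blue fluorogenic substrate (80 uM final) in citrate/phosphate pH 5.9 with 10mM sodium taurocholate, 0.01% tween-20; 40 min RT, NaOH/glycine stop; fluorescence Ex 365/Em 440; AC50 from a titration from 0.6 nM upwards.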

The nature of experiment [2]: AP1 Signaling Pathway (AID 357). Note: % is set by controls: 0 for no effect and ±100 for the full control effect. The note with it: ME-180 AP-1-bla reporter, EGF-induced, beta-lactamase ratio, 5 h; at 7.69 µM (top of the series) unless noted. In short, it runs like this: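 AP-1-bla ME-180 cells with beta-lactamase reporter under AP-1 response element, stimulated with EC50 EGF; compounds titrated, 5 hours at 37 degrees Celsius. CCF4 read at 460/530 nm ratio; positive and negative modulators judged by AC50.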

The target of experiment [3] is Cytochrome P450 1A2 (Homo sapiens) (UniProt P05177). The experiment can be described thus: p450-cyp1a2 (AID 410; calls by dose curve; note: potency is the fitted concentration of half-maximal effect). The conditions noted are these: recombinant CYP1A2, luciferin-ME demethylation, luminescence; series mostly up to 57 µM. In short, it runs like this: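 20nM CYP1A2, 100uM Luciferin-ME (=Km), 100mM KPO4; cpd 10 min RT; +NADPH regen, 60 min RT; stop/detect 20 min; luminescence. Normalized to furafylline 57 uM = full inhibition.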
Cytochrome P450 1A2 (Homo sapiens), sequence (P05177 whole entry, looked up): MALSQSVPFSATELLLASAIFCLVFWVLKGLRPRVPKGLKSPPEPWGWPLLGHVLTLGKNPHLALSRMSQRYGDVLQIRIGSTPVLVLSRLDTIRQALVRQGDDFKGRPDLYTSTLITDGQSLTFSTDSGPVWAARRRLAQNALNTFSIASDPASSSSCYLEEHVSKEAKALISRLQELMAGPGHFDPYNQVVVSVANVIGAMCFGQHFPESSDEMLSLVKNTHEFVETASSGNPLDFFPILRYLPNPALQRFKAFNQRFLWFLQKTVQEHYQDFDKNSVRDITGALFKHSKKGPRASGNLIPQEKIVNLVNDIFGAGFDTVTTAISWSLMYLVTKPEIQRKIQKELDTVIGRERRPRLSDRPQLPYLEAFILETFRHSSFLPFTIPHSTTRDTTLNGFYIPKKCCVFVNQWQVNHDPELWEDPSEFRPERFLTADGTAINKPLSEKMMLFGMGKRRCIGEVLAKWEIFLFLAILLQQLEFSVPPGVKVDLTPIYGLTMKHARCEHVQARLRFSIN

A short description of experiment [4]: NFAT Signaling Pathway (AID 444).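 Note: carbachol stimulus at about its EC50 of 1 µM final; % is set by controls: 0 for no effect and ±100 for the full control effect.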 The note with it: Jurkat NFAT-bla M1, carbachol, beta-lactamase ratio, 5 h; at 7.69 µM (top of the series) unless noted. In short, it runs like this:
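Jurkat cells carrying an NFAT-driven β-lactamase reporter and co-transfected muscarinic M1 receptor were treated with compound plus carbachol (1 uM final, an EC50 level) for 5 h at 37 °C. CCF4 loading followed for 1 h at RT; 460/530 nm ratio gave %activity.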

Experiment [5] in a line: Stat Signaling Pathway (AID 446).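 Note: ME-180 cervical cancer cells given 40 pM IL-6 alongside compound; SIE-controlled beta-lactamase reporter measured as 460/530 nm FRET emission ratio; % is set by controls: 0 for no effect and ±100 for the full control effect.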 The conditions noted are these: ME-180 (cervical carcinoma) SIE beta-lactamase reporter, IL-6 stimulated, 5 h; at 7.69 µM (top of the series) unless noted. Put shortly:
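Emission at 460 and 530 nm (excitation 405 nm) reports SIE-controlled beta-lactamase in ME-180 cells. Cells received compound with 40 pM IL-6 for 5 hrs at 37 C; data scaled between 300 pM IL-6 and 125 nM JAK-inhibitor controls.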

In experiment [6] the target is Glucocorticoid receptor (Homo sapiens) (UniProt P04150). Nature of the experiment: GR-GFP Redistribution (AID 450;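 active = compounds whose dose series gives a full or clear partial fitted curve of increased nuclear translocation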; note: potency is the fitted concentration of half-maximal effect). The note with it: U2OS GR-GFP nuclear translocation, laser cytometry, 2 h.
Glucocorticoid receptor (Homo sapiens), sequence (P04150 whole entry, looked up): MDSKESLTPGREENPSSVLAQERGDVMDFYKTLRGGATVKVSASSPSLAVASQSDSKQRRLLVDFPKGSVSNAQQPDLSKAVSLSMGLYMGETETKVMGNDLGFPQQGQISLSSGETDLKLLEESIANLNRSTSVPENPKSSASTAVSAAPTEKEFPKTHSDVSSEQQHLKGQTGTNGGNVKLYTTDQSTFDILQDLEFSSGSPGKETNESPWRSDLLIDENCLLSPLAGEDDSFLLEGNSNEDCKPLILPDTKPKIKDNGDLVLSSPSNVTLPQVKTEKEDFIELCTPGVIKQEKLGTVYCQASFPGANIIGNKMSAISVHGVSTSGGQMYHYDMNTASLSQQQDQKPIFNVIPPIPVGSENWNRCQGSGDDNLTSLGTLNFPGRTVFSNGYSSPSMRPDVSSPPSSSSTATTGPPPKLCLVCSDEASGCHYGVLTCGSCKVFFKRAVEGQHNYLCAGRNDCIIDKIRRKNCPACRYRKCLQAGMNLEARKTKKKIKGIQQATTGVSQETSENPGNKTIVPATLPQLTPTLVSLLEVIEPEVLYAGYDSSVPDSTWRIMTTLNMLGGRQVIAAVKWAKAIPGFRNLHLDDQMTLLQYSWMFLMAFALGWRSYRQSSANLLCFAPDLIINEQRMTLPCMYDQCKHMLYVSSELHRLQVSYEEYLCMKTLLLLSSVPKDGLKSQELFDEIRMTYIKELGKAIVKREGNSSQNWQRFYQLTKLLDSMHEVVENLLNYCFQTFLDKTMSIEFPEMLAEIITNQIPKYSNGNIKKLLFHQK
The target is the same in experiment [7]. Nature of the experiment: GR-EFC Redistribution (AID 451; calls by dose curve; note: potency is the fitted concentration of half-maximal effect). The conditions noted are these: CHO-K1 GR-EFC translocation, beta-gal luminescence, 2 h. In short, it runs like this:
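CHO-K1 cells stably expressing nuclear-localized β-gal enzyme acceptor and GR fused C-terminally to the enzyme donor fragment; ligand-driven nuclear translocation restores β-gal by complementation. Compounds titrated up to 46 uM final, 2 h at 37 °C; luminescence read.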

For experiment [8], the target named is Mitogen-activated protein kinase 10 (Mus musculus) (UniProt Q61831). The experiment can be described thus: JNK3 AlphaScreen Assay (AID 530).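 Note: kinase came from lysate of stimulated human HepG2 cells; signal reports phosphorylation of biotinylated GST-cJun 1-79 at Ser73 with 10 µM ATP; % is set by controls: 0 for no effect and ±100 for the full control effect.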 The conditions noted are these: JNK3 lysate, c-Jun phosphorylation; series mostly up to 57.1 µM. In short, it runs like this:
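Biotinylated GST-cJun(1-79) served as substrate for JNK3 in HepG2 lysates stimulated with IL-1beta and TNF-alpha. ATP was 10 uM final, pH 7.6. Ser73 phosphorylation was quantified by AlphaScreen (680 nm excitation).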

The target in experiment [9] is 3',5'-cyclic-AMP phosphodiesterase 4B (Homo sapiens) (UniProt Q07343). Nature of the experiment: qHTS Assay for Inhibitors of PDE-IV (AID 607; active = well fitted activation curve with a large enough effect in the main read-out, with a control signal flat, not every such curve was filed as active; note: % of control where 0% means no effect). The note with it: HEK293 ACTOne CNG channel cells, membrane potential fluorescence; series mostly up to 22.9 µM. Put shortly:
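The readout is membrane depolarisation from a cAMP-sensing CNG channel, detected with a potential dye at ex 535/em 590. Cells were HEK293-derived (endogenous PDE-IV) at 1000 cells/well, titrated up to 22.9 uM final.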

For experiment [10], the target named is Dual specificity protein kinase CLK4 (Homo sapiens) (UniProt Q9HAZ1). The experiment can be described thus: qHTS Assay for Inhibitors of CDC-like Kinase 4 (ADP-FP Assay) (AID 1795; active = well fitted curve in the direction sought with a large enough effect; an effect the other way counts as inactive or inconclusive;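 note: recombinant human CLK4 phosphorylating RS repeat peptide at 1 µM ATP; % is set by controls: 0 for no effect and ±100 for the full control effect; nearly all actives have a fitted effect of over 60% in size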). The conditions noted are these: Transcreener ADP fluorescence polarization; series mostly up to 50 µM. In short, it runs like this: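 FP readout: Orange Transcreener ADP2 tracer (4 nM) plus ADP antibody, read after 30 min at room temperature. Kinase step: 6.25 nM Clk4, 100 uM RS peptide, 1 uM ATP, pH 7.5, 1 h.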
Dual specificity protein kinase CLK4 (Homo sapiens), sequence (Q9HAZ1 whole entry, looked up): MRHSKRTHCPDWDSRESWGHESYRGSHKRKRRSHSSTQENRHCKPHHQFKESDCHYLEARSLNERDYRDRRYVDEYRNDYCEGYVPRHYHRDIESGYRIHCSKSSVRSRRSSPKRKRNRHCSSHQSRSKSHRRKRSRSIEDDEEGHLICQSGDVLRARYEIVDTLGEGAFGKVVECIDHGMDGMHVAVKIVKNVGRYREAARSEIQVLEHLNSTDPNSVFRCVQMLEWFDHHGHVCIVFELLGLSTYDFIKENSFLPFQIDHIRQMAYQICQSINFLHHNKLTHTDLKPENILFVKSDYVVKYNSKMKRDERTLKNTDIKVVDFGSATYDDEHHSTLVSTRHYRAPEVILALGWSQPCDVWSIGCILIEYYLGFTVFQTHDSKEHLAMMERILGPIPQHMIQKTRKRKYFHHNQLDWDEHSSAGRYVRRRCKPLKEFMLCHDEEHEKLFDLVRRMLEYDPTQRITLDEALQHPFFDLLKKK

In experiment [11] the target is Ubiquitin carboxyl-terminal hydrolase 1 (Homo sapiens) (UniProt O94782). The experiment can be described thus: Inhibitors of USP1/UAF1: Pilot qHTS (AID 504865; active = well fitted curve in the direction sought with a large enough effect; an effect the other way counts as inactive or inconclusive;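 note: rhodamine fluorescence freed from ubiquitin-rhodamine substrate followed over time; top concentration of the series differs between compounds; % is set by controls: 0 for no effect and ±100 for the full control effect; nearly all actives have a fitted effect of over 35% in size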). The note with it: purified USP1/UAF1, Ub-rhodamine cleavage fluorescence; series mostly up to 54.9 µM. Put shortly:
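1nM USP1/UAF1 + cpd, 15 min RT; start w/ Ub-Rho 150nM final; kinetic FL 480/540 nm, 6 reads q60 s. Buffer 50mM HEPES pH 7.8, 0.5mM EDTA, 1mM TCEP, 0.01% Tween-20, 0.1 mg/ml BSA.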

Experiment [12] in a line: Primary qHTS for small molecule stabilizers of the endoplasmic reticulum resident proteome: Secreted ER Calcium Modulated Protein (SERCaMP) assay (AID 1508630; active = well fitted curve in the direction sought with a large enough effect; an effect the other way counts as inactive or inconclusive; note: % is set by controls: 0 for no effect and ±100 for the full control effect). The note with it: SH-SY5Y GLuc-SERCaMP (Gaussia luciferase released on ER calcium loss) secretion, thapsigargin, luminescence; series mostly up to 38.4 µM. Put shortly: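 The SH-SY5Y reporter protocol was run at 3 concentrations up to 38.3 uM (primary) or 11 concentrations (follow-up): 16 h compound, 100 nM thapsigargin for 4 h, then extracellular luciferase luminescence.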

In experiment [13] the target is Cytochrome P450 3A4 (Homo sapiens) (UniProt P08684). The experiment can be described thus: qHTS Assay for Activators of Cytochrome P450 3A4 (AID 885; active = well fitted curve in the direction sought with a large enough effect; an effect the other way counts as inactive or inconclusive; note: nearly all actives have a fitted effect of over 65% in size; note: potency is the fitted concentration of half-maximal effect). The conditions noted are these: recombinant CYP3A4, Luciferin-PPXE luminescence, 60 min; series mostly up to 57.1 µM. Put shortly: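 Activators are scored by enhanced luminescence from CYP3A4 conversion of luciferin-PPXE (25uM, equal to KM) to luciferin, after 60 min at RT with an NADPH-regenerating system.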
Cytochrome P450 3A4 (Homo sapiens), sequence (P08684 whole entry, looked up): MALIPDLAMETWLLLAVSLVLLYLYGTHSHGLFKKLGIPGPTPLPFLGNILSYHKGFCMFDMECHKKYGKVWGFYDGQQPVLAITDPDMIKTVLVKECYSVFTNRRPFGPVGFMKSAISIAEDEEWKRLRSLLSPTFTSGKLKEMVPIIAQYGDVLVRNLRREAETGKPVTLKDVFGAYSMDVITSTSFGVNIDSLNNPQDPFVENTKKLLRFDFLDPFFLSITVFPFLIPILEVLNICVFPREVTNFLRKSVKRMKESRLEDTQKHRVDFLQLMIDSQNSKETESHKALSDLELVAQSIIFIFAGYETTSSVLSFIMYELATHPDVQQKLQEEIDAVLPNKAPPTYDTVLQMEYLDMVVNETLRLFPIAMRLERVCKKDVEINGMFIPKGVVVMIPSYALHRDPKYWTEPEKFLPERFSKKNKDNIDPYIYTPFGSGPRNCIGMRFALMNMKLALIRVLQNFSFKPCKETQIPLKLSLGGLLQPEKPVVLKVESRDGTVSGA

Experiment [14] shares this target. The experiment can be described thus: qHTS Assay for Inhibitors and Substrates of Cytochrome P450 3A4 (AID 884; active = well fitted curve in the direction sought with a large enough effect; an effect the other way counts as inactive or inconclusive; note: nearly all actives have a fitted effect of over 50% in size; note: potency is the fitted concentration of half-maximal effect). The note with it: recombinant CYP3A4, Luciferin-PPXE luminescence; series mostly up to 57.1 µM. Put shortly:
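Luminescent readout of luciferin produced by CYP3A4 (20 nM) dealkylation of Luciferin-PPXE, 25 uM (its KM). NADPH-driven reaction ran 60 min at RT after 10 min compound preincubation; data scaled to 57 uM ketoconazole as 100% inhibition.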

Unmarked numbers belong to inactive results. Inconclusive results are not listed. Active and inactive are the calls of the source. Unless noted, calls come from the whole dose curve; as a rule, active = well fitted curve in either direction with a large enough effect (not every such curve was filed as active); inconclusive = small, poorly fitted or top-dose-only effect, or another doubt; inactive = flat fitted curve, though single readings scatter. Some results are limits rather than exact numbers.

3',5'-cyclic-AMP phosphodiesterase 4B (Homo sapiens), sequence (Q07343 whole entry, looked up): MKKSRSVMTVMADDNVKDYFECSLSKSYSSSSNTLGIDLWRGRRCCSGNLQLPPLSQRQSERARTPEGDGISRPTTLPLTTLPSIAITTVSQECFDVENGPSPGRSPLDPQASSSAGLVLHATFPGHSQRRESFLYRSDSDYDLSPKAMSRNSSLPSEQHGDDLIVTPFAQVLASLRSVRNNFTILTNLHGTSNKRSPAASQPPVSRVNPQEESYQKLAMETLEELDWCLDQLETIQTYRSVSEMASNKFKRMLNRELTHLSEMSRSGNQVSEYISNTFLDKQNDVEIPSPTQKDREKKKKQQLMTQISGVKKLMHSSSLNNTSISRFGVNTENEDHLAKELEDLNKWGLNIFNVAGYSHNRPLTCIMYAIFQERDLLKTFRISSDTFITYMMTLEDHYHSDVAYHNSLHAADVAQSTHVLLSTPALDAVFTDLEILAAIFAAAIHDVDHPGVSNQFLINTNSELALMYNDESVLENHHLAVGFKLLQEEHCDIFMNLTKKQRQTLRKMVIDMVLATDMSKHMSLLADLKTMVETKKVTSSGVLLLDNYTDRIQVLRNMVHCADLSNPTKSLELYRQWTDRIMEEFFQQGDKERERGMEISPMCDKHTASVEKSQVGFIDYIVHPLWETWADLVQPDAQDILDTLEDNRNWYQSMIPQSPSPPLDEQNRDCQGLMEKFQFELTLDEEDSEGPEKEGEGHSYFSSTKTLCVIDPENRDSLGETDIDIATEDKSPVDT
Lysosomal acid glucosylceramidase (Homo sapiens), sequence (P04062 whole entry, looked up): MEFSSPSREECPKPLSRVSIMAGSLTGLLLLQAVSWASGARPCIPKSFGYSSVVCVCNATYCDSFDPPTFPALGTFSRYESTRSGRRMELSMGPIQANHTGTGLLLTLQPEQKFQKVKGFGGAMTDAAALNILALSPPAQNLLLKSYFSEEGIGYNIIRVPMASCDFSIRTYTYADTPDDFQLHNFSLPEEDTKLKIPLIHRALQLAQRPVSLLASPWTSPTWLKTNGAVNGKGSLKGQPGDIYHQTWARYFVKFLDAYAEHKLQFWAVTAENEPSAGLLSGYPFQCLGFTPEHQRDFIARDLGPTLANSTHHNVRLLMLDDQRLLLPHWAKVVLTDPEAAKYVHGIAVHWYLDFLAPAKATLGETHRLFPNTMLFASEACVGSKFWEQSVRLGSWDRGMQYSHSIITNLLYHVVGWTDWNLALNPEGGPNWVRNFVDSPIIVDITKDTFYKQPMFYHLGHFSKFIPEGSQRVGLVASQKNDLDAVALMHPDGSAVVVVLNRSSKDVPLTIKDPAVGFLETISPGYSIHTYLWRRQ
Ubiquitin carboxyl-terminal hydrolase 1 (Homo sapiens), sequence (O94782 whole entry, looked up): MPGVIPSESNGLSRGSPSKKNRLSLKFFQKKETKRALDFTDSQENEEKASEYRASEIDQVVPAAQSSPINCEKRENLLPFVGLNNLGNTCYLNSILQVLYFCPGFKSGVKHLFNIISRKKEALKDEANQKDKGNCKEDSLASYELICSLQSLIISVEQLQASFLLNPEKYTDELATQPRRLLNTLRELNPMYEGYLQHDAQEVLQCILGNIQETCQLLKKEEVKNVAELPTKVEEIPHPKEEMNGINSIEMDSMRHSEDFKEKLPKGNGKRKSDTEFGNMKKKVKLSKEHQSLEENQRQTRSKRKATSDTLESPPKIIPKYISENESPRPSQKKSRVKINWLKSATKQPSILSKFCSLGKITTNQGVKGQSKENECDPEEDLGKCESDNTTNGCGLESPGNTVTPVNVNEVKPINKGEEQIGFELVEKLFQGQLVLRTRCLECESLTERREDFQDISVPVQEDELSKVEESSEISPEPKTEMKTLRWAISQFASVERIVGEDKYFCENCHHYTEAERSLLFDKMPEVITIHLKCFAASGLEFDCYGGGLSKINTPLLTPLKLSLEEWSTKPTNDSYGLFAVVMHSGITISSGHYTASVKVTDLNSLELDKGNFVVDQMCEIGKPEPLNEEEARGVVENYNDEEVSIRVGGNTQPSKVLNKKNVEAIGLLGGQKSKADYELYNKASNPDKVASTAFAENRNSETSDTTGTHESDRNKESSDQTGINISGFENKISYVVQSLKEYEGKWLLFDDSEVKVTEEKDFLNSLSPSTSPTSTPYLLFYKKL

As to `COCCn1c(=O)c(-c2cccc(C#N)c2)nc2cnc(Nc3ccccc3)nc21`, the Potency in experiment [1] is over 11.4 µM; in [3], 2.51 µM (active); in experiment [6], over 9.22 µM; in experiment [7], over 46 µM. Further, the figures for the activity change, negative = inhibition in experiment [2] and in experiment [4] were -6.21% and 3.3%, respectively. Besides, in experiment [5], the activity, negative = inhibition is -15.6%. For the same molecule, the Potency entry in [8], in experiment [9], in experiment [10] and in [11] was “inactive” in each case. Moreover, the outcome in [12] was inactive.
Take `COc1ccccc1CNc1cc(-c2ccccc2OC)ncn1`: the Potency in experiment [1] is over 11.4 µM; in [3], 2.51 µM (active); in [6], over 46 µM; in experiment [7], over 46 µM. Moreover, the activity change, negative = inhibition in experiment [2] is -14.2%; in [4], -2.18%. The activity, negative = inhibition in experiment [5] is -12.6%. Moreover, the Potency result in experiment [8], in experiment [9], in experiment [13], in [10] and in experiment [11] was “inactive” each time. For the same molecule, in [12], the result was inactive.
As for `Cc1ccccc1-c1cc(N(C)Cc2ccco2)ncn1`, the Potency in [1] was over 11.4 µM; in [3], 3.98 µM (active); in [6], over 46 µM; in experiment [7], over 46 µM. Moreover, the figures for the activity change, negative = inhibition in experiment [2] and in experiment [4] were 7.17% and -15.6%, respectively. Moreover, the activity, negative = inhibition in experiment [5] is 8.71%. In addition, the Potency entry in experiment [8], in experiment [9], in experiment [10] and in experiment [11] was “inactive” in each case. Further, the result in experiment [12] was inactive.
With `CS(=O)(=O)Nc1cccc(-c2cncnc2-n2ccnc2)c1`, the Potency was over 11.4 µM in experiment [1]; 15.8 µM (active) in [3]; over 46 µM in experiment [6]; over 46 µM in [7]; 7.94 µM (active) in experiment [14]. The results for the activity change, negative = inhibition in experiment [2] and in experiment [4] were 7.32% and 14.5%, respectively. Moreover, the activity, negative = inhibition in [5] is 14.6%. In addition, the Potency entry in experiment [8], in [9], in experiment [13], in experiment [10] and in experiment [11] was “inactive” throughout. Also, in experiment [12], the outcome was inactive.
As to `Cc1cnc(CNc2cc(-c3ccccc3C)ncn2)cn1`, the Potency in experiment [1] is over 11.4 µM; in experiment [3], 12.6 µM (active); in [6] it was over 46 µM; in experiment [7] it was over 46 µM; in experiment [13], 3.16 µM (active). For the same molecule, the activity change, negative = inhibition was -5.18% in [2] and 14% in experiment [4]. In addition, in experiment [5], the activity, negative = inhibition was 4.06%. For the same molecule, the Potency result in [8], in experiment [9], in experiment [14], in experiment [10] and in [11] was “inactive” each time. Moreover, the result in experiment [12] was inactive.
For the molecule `Cc1noc(C)c1-c1nccc(NCCN2CCOCC2)n1`, the Potency in experiment [1] is over 11.4 µM; in experiment [3], 7.94 µM (active); in experiment [6], over 46 µM; in experiment [7], over 46 µM. Moreover, the activity change, negative = inhibition in experiment [2] was -1.23%; in experiment [4], -8.35%. Also, the activity, negative = inhibition in [5] was 2.66%. Further, the Potency entry in [8], in [9], in experiment [13], in [10] and in experiment [11] was “inactive” each time. Further, the outcome in [12] was inactive.
Turning to `Cc1cnc(CNc2ncnc3ccc(-c4ccc(C(=O)N(C)C)cc4)cc23)cn1`, the Potency is over 11.4 µM in [1], 15.8 µM (active) in experiment [3], over 46 µM in [6] and over 46 µM in experiment [7]. For the same molecule, the activity change, negative = inhibition in experiment [2] is -13.6%; in [4] it was 9.3%. For the same molecule, the activity, negative = inhibition in [5] is -5.52%. Further, the Potency result in experiment [8], in [9], in experiment [10] and in experiment [11] was “inactive” in each case. Also, the result in experiment [12] was inactive.
